In PubChem BioAssay (NCI):
This is part of a sample that, as a whole, favours compounds with a hit. Of some 83,000 tested, about 20% had one in any assay.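 Growth was measured after 48 h exposure to one concentration of compound in 96-well plates. Values under 10 count as active.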 A number with no mark means an inactive call. Calls of active or inactive are those of the source.

Experiments:
Test in all cases: NCI-60 one-dose screen, 48 h (100 = growth as untreated, 0 = no growth, -100 = all killed)
Details in all cases: 10 µM
NCI-H23 lung = tested on: NCI-H23 lung
NCI-H226 lung = tested on: NCI-H226 lung
NCI-H322M lung = tested on: NCI-H322M lung
HOP-62 NSCLC = tested on: HOP-62 NSCLC
NCI-H460 lung = tested on: NCI-H460 lung
NCI-H522 lung = tested on: NCI-H522 lung
A549/ATCC NSCLC = tested on: A549/ATCC NSCLC
786-0 renal = tested on: 786-0 renal
COLO 205 colon = tested on: COLO 205 colon
DU-145 prostate = tested on: DU-145 prostate
K-562 leukemia = tested on: K-562 leukemia
MALME-3M melanoma = tested on: MALME-3M melanoma
MDA-MB-231 breast = tested on: MDA-MB-231 breast
SF-268 CNS = tested on: SF-268 CNS
SF-295 CNS = tested on: SF-295 CNS
SF-539 CNS = tested on: SF-539 CNS
UACC-257 melanoma = tested on: UACC-257 melanoma
M14 melanoma = tested on: M14 melanoma
HCT-15 colon = tested on: HCT-15 colon

| Structure (SMILES) | growth (NCI-H23 lung) | growth (NCI-H226 lung) | growth (NCI-H322M lung) | growth (HOP-62 NSCLC) | growth (NCI-H460 lung) | growth (NCI-H522 lung) | growth (A549/ATCC NSCLC) | growth (786-0 renal) | growth (COLO 205 colon) | growth (DU-145 prostate) | growth (K-562 leukemia) | growth (MALME-3M melanoma) | growth (MDA-MB-231 breast) | growth (SF-268 CNS) | growth (SF-295 CNS) | growth (SF-539 CNS) | growth (UACC-257 melanoma) | growth (M14 melanoma) | growth (HCT-15 colon) [%] |
| --- | --- | --- | --- | --- | --- | --- | --- | --- | --- | --- | --- | --- | --- | --- | --- | --- | --- | --- | --- |
| COc1cc(/C=N/NC(=O)c2ccccc2Nc2ccnc(C(F)(F)F)c2)ccc1O | 91.8% | 238% | 130% | 110% | 108% | 102% | 66.9% | 106% | 115% | 130% | 90.4% | 121% | 112% | 105% | 114% | 112% | 126% | 89.7% | 106 |
| COc1ccc2nc3cc(Cl)ccc3c(NCCNCC(C)O)c2c1 (stereo not given) | 42.8% | 67.9% | 25.8% | 19% | 0.055% (active) | -56.5% (active) | -3.68% (active) | 35.5% | 8.35% (active) | 28.8% | 2.47% (active) | 44.4% | 34.3% | 36% | 35.1% | 26.2% | 30.2% | 43.3% | 19.4 |
| COC(=O)C(=C\c1ccc2c(c1)OCO2)/C(=C/c1ccc2c(c1)OCO2)C(=O)OC | 92.4% | 97.8% | 96.9% | 102% | 112% | 86% | 101% | 98.1% | 102% | 103% | 108% | 101% | 107% | 96% | 95.3% | 96.1% | 108% | 99.4% | 97.8 |
| CN1CCC2(CC1)NC(=O)c1c(c3ccc(Cl)c(Cl)c3n1C)C2C#N (stereo not given) | 76.6% | 53.8% | 85.6% | 58% | 49% | 76.3% | 63.7% | 68.7% | 58% | 92.4% | 80.1% | 98.3% | 55% | 67.4% | 94.9% | 76% | 65.2% | 23.8% | 82.6 |
| N=c1nc(N)ncn1-c1ccccc1 | 93.1% | 89.9% | 108% | 92.9% | 106% | 83.1% | 92.4% | 98% | 101% | 112% | 93.5% | 110% | 96.1% | 108% | 97.8% | 96.4% | 97.1% | 106% | 99.1 |
| CCC1(C(C)C)NC(=O)NC1=O (stereo not given) | 99.1% | 96.4% | 110% | 96% | 110% | 101% | 96.1% | 97.7% | 115% | 104% | 88.3% | 104% | 100% | 102% | 97.6% | 101% | 92.4% | 107% | 105 |
| ClCCOCCn1cnc2c(Cl)nc(Cl)nc21 | 55.1% | 74.8% | 89.9% | 88.6% | 28.5% | 60.1% | 60.7% | 87.6% | 88.1% | -5.51% (active) | 28.2% | 112% | 58.2% | 45.3% | 70.2% | 96.8% | 59.9% | 46.5% | 18.4 |
| Cc1cc(O)c(C(C)(C)C)cc1Sc1cc(C(C)(C)C)c(O)cc1C | 44.5% | 84.3% | 81.6% | 62% | 42% | 48.3% | 35.2% | 79.9% | 90.7% | 50% | 14.6% | 73.7% | -9.88% (active) | 49.4% | 53.4% | 77.8% | 30.9% | 0.358% (active) | 44.3 |
| COc1ccc(/C(=C2/O[C@@H]([C@H]3COC(C)(C)O3)[C@H]3OC(C)(C)O[C@@H]23)c2cc(OC)c(OC)c(OC)c2)cc1O | 81.2% | 113% | 91.5% | 91.3% | 104% | 51.8% | 80.1% | 86.3% | 121% | 45.6% | 10.2% | 69.6% | 54.5% | 37.8% | 77.6% | 21.5% | 126% | 19.5% | 32.5 |
| COC(=O)c1ccc(=O)oc1 | 93% | 101% | 106% | 96.1% | 110% | 99.9% | 101% | 99.4% | 119% | 114% | 86.8% | 101% | 98.1% | 104% | 102% | 95.8% | 100% | 101% | 97.8 |
| CCN(CC)CCCC(C)Nc1nc(-c2ccc(OC)cc2)nc2cc(Cl)ccc12 (stereo not given) | 73.2% | 91.7% | 65.4% | 70.5% | 72.5% | 35.6% | 69.6% | 65.5% | 41.6% | 77.9% | 44.3% | 79.2% | 28.9% | 60.1% | 89.7% | 62% | 46% | -29% (active) | 49.9 |
| COc1ccc2nc3ccccc3c(NCCNCC(C)O)c2c1 (stereo not given) | -2.17% (active) | -4.19% (active) | -3.32% (active) | -13.6% (active) | -10.8% (active) | -26.5% (active) | -36.4% (active) | 0.024% (active) | -27.5% (active) | 9.52% (active) | 9.22% (active) | -13.7% (active) | -28.2% (active) | 8.57% (active) | 7.81% (active) | 6.66% (active) | 7.95% (active) | 11.3% | 23.1 |
| CCN(CCCCCCN1CC(=O)N(CCCCCCN(CC)Cc2ccccc2OC)CC1=O)Cc1ccccc1OC | 60.4% | 107% | 96.5% | 79.7% | 75.1% | 76% | 85.8% | 74.2% | 54.6% | 76.7% | 4.44% (active) | 109% | 93.4% | 90.6% | 72.2% | 92.8% | 108% | 82.5% | 83.5 |
| CCN(CC)CCCOCCCNc1cc(OC)cc2cccnc12 | 83.8% | 85% | 98.7% | 91.7% | 103% | 82.5% | 93.4% | 104% | 31.2% | 116% | 94.3% | 104% | 78% | 96.7% | 101% | 108% | 83.1% | 106% | 102 |
| CCN(CC)CCC(CNc1c(C)cnc2cc(Cl)ccc12)c1ccc(Cl)cc1 (stereo not given) | 61.3% | 102% | 53.8% | 66.2% | 67.7% | 31.7% | 64.7% | 58.2% | -45.5% (active) | 79% | 7.15% (active) | -57.9% (active) | 27.3% | 67.5% | 51.4% | -52.3% (active) | -58.3% (active) | -67.3% (active) | 35 |
